Common to all, as to assay: NCI-60 one-dose screen, 48 h (100 = growth as untreated, 0 = no growth, -100 = all killed)
What all share (settings): 10 µM unless noted

Test [1] deals with T-47D breast.
Test [2] has as its system BT-549 breast.
Test [3] has as its system MDA-MB-435 melanoma.
Test [4] relates to SW-620 colon.
Test [5] has as its system MCF7 breast.
The test system of test [6] is HCT-116 colon.
For test [7], the system named is HCC-2998 colon.
The subject of test [8] is KM12 colon.

The panel holds about 83,000 compounds, 20% with a hit somewhere; the sample as a whole holds those more often.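 Step 1: grow cells in 96-well plates. Step 2: add test compound at a single concentration. Step 3: incubate 48 h. Step 4: record percent growth.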 A number with no mark means an inactive call. Calls of active or inactive are those of the source. Rule for the calls: active = growth percent below 10; inactive = the rest.

For `COc1ccc(/C=C2\SC(=O)N(Cc3cc(=O)oc4ccc(OC)cc34)C2=O)cc1`, the growth in test [1] was 63.1%; in test [2] it was 77.4%; in test [3] it was 100%; in test [4] it was 106%; in test [5] it was 82.5%; in test [6], 82.8%. For the same compound, the values for the growth in test [7] and in test [8] were 95.4% and 88.9%, respectively.

In the case of `COc1ccc(Cn2cc3c(c2-c2ccc(O)cc2)CCc2cnoc2-3)cc1`, the growth is 50% in test [1]; 44.4% in test [2]; -39.4% (active) in test [3]; 22.5% in test [4]; 14.7% in test [5]; 11.1% in test [6]. Further, the growth was -21.1% (active) in test [7] and 11.8% in test [8].

In the case of `O=C(NC1CCN(Cc2ccccc2)CC1)c1cc(-c2cccnc2)nc2ccc(Cl)cc12`, the growth in test [1] is 45%; in test [2], 75.5%; in test [3], 75%; in test [4] it was 27%; in test [5], 70.9%; in test [6] it was 57.6%. The growth in test [7] is 64.9%; in test [8] it was 39.2%.

`COc1cc(NC(C)CCCN)c2nccc(C)c2c1OC` (stereo unspecified): the growth in test [1] was 66.7%; in test [2], 98.2%; in test [3], 106%; in test [4], 83.5%; in test [5] it was 10.2%; in test [6], 93.1%. Moreover, the results for the growth in test [7] and in test [8] were 96.7% and 101%, respectively.

Consider `O=C1C(Br)=CC2C1C1C3CCC3C2(Br)C12OCCO2` (stereo unspecified), for which the growth in test [1] was 3.72% (active); in test [2], 45.6%; in test [3] it was 23.7%; in test [4], 17.3%; in test [5] it was 2.12% (active); in test [6], 16.1%. Moreover, the figures for the growth in test [7] and in test [8] were 74.8% and 44.9%, respectively.

`O=C(/C=C1\C(=O)N(Cc2ccc([N+](=O)[O-])cc2)c2ccccc21)c1ccc(OCCN2CCCC2)cc1`: the growth is 56.3% in test [1]; 81.5% in test [2]; 48.2% in test [3]; 18.7% in test [4]; 22.3% in test [5]; 12.2% in test [6]. The growth in test [7] is 101%; in test [8], 90.1%.

For `O=C(Nc1ccccc1)Nc1ccc(Nc2ncnc3sc4c(c23)CCCC4)cc1`, the growth in test [1] was 101%; in test [2], 109%; in test [3], 112%; in test [4], 106%; in test [5] it was 96.2%; in test [6], 115%. Further, the values for the growth in test [7] and in test [8] were 95.4% and 102%, respectively.

As for `COc1ccc2sc(-n3nc4nc5n(c(=O)c4c3N)-c3ccccc3Sc3ccccc3-5)nc2c1`, the growth was 29.2% in test [1]; 73.2% in test [2]; 79.5% in test [3]; 95.6% in test [4]; 54.2% in test [5]; 65.7% in test [6]. Further, the growth is 93.6% in test [7] and 81.4% in test [8].

On to `Nc1ccc(S(=O)(=O)Nc2cc(F)cc(F)c2)cc1`, for which the growth was 105% in test [1]; 88.1% in test [2]; 102% in test [3]; 91.6% in test [4]; 108% in test [5]; 109% in test [6]. Also, the values for the growth in test [7] and in test [8] were 106% and 107%, respectively.

In the case of `O=C(/C=C/c1ccc(Br)cc1)c1ccccc1`, the growth is 74.8% in test [1]; 95.8% in test [2]; 87.6% in test [3]; 65.6% in test [4]; 8.28% (active) in test [5]; 61.6% in test [6]. The growth in test [7] was 99.4%; in test [8] it was 39.6%.

For `O=C(/C=C/c1cccc(O)c1)c1cccc(-n2cc(-c3ccc(Cl)cc3)[nH]c2=O)c1`, the growth is -0.126% (active) in test [1]; -42.5% (active) in test [2]; -9.55% (active) in test [3]; -75.4% (active) in test [4]; -8.69% (active) in test [5]; -85.2% (active) in test [6]. The results for the growth in test [7] and in test [8] were -64.4% (active) and -73.3% (active), respectively.

As for `Ic1ccc(SSc2ccc(I)cc2)cc1`, the growth in test [1] is 79.7%; in test [2], 41.5%; in test [3], 100%; in test [4] it was 106%; in test [5], 92.4%; in test [6] it was 83.7%. Also, the growth was 104% in test [7] and 82.2% in test [8].

In the case of `COc1ccc(C2=C/C(=C\c3ccc(Cl)cc3)C(=O)NN2C(=S)NN)cc1`, the growth in test [1] is 76.6%; in test [2], 101%; in test [3], 109%; in test [4] it was 99.4%; in test [5], 75.3%; in test [6], 94.9%. Moreover, the growth is 109% in test [7] and 100% in test [8].

With `CCC(C)(C)c1ccc(OCCCCCCN2CCNCC2)cc1`, the growth in test [1] was 40%; in test [2], 89.1%; in test [3], 25.9%; in test [4] it was -10.4% (active); in test [5] it was 4.81% (active); in test [6] it was 6.39% (active). Besides, the growth was -13.5% (active) in test [7] and 25.2% in test [8].

Consider `COc1cc(OC)cc(-c2ccc(-c3ccc(C(=N)N)cc3)s2)c1`, for which the growth in test [1] was -53.6% (active); in test [2] it was -72.4% (active); in test [3], -97.5% (active); in test [4], -73.7% (active); in test [5], -75.2% (active); in test [6] it was -93.3% (active). Further, the growth in test [7] was -76.5% (active); in test [8], -84.9% (active).

`CC1=C(C)C[C@]2(C(=O)O[C@H]3CCCC[C@@H]32)[S@](=O)C1`: the growth in test [1] was 105%; in test [2], 91.6%; in test [3], 103%; in test [4] it was 110%; in test [5], 95%; in test [6] it was 108%. For the same compound, the growth in test [7] is 95%; in test [8] it was 101%.

With `CCC(CCCN1C(=O)c2ccccc2C1=O)Nc1cc(OC)cc2c(C)ccnc12` (stereo unspecified), the growth in test [1] was 85.9%; in test [2] it was 78.7%; in test [3] it was 99.2%; in test [4], 85.6%; in test [5], 91.5%; in test [6] it was 98%. The growth in test [7] was 69%; in test [8] it was 102%.
